RORgamma inh – qHTS for inhibitors of ROR gamma transcriptional activity; Drosophila S2 Gal4-RORgamma UAS-luciferase reporter, 20 h; 5.4% of 310,000 active; Nuclear receptor ROR-gamma (Mus musculus), P51450; Potency, µM (highest dose often 53.6 µM), for inactives: at the top dose activity change, negative = inhibition, usual class: inhibitors; also: potency is read from the fitted curve at half-maximal effect; % is scaled to controls: 0 for no effect and ±100 for the full control effect; nearly all actives have a fitted effect of over 60% in size
Target sequence (P51450 whole entry, looked up, the tested form may be a part): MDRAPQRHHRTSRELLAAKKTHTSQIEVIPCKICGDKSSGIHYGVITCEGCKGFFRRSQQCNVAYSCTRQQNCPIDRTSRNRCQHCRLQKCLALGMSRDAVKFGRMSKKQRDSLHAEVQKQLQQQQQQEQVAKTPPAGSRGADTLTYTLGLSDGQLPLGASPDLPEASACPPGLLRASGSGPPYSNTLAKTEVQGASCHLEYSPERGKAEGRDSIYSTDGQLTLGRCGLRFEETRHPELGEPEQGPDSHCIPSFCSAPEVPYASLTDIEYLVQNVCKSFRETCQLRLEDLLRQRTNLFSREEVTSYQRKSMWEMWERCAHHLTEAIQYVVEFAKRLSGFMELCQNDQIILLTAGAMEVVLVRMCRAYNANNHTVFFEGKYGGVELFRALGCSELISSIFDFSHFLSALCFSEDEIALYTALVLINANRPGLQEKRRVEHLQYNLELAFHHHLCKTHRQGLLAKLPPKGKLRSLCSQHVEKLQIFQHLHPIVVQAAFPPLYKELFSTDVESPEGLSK
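Luciferase reporter read in Schneider cells carrying Gal4-RORγ (mouse) and UAS-Photinus luciferase; cells given compound 1 h before 700 uM copper sulfate induction, then incubated 20 h at ambient temperature.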
TRPV1 potentiator – HTS Assay for Compounds that Act as Potentiators of the Vanilloid Receptor 1; Transient receptor potential cation channel subfamily V member 1 (Homo sapiens), Q8NER1; TRPV1-expressing cells, Fluo-8 calcium influx, capsaicin EC20 potentiation; potentiation, % at 8.33 µM; 0.02% of 320,000 active; in the data active = potentiation above about 80%; inconclusive = between about 30% and that limit; also: 0% is about no effect
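TRPV1-expressing cells were cultured overnight at 35.5C and loaded with Fluo-8 calcium dye for 40 to 90 min at room temperature. After a 10 s baseline, compound was added and calcium influx was read kinetically for 3 min (ex 480/em 520 nm).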
Gal4-VP16 FLuc – VP16 counterscreen qHTS for inhibitors of ROR gamma transcriptional activity | Drosophila S2 Gal4-VP16 UAS-luciferase, luminescence, 20 h | Potency, µM (series often up to 53.6 µM), without a hit: top-dose activity, negative = inhibition, usual class: inhibitors | 3.5% of 310,000 active | AID 2546, 2010;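 also: Gal4-VP16 expression switched on by copper sulfate through the metallothionein promoter; potency is read from the fitted curve at half-maximal effect; % is scaled to controls: 0 for no effect and ±100 for the full control effect; nearly all actives have a fitted effect of over 50% in size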
TRPV1 agonist – HTS Assay for Compounds that Act as Agonists of the Vanilloid Receptor 1; Transient receptor potential cation channel subfamily V member 1 (Homo sapiens), Q8NER1; TRPV1-expressing cells, Fluo-8 calcium influx, agonist mode; activation, % at 8.33 µM; 0.19% of 320,000 active; AID 540275, 2011; in the data active = activation above about 80%; inconclusive = between about 30% and that limit; also: 0% is about no effect
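TRPV1-expressing cells were cultured overnight at 35.5C and loaded with Fluo-8 calcium dye for 40 to 90 min at room temperature. After a 10 s baseline, compound was added and calcium influx was read kinetically for 3 min (ex 480/em 520 nm).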
uPA surface inh – qHTS for Inhibitors of Cell Surface uPA Generation. cell surface uPA generation assay, qHTS. 0.31% of 330,000 active. Potency, µM (titrated, usually from 38.3 µM), without a hit: at the top dose activity change, negative = inhibition, actives largely listed as inhibitors; active = well fitted inhibition curve with a large enough effect; inconclusive = small, poorly fitted or top-dose-only effect; inactive = no such curve, though single readings can be large or run the other way; tested in mouse RAW 264.7 cells; also: potency is read from the fitted curve at half-maximal effect; % is scaled to controls: 0 for no effect and ±100 for the full control effect; nearly all actives have a fitted effect of over 55% in size
Starred values were filed as active, the others as inactive; ? = inconclusive; nt = no result shown; [ ] = another dose, or the depositor's remark. Shown are actives, neighbours in structure and some others; about 5.8% of the full set was active somewhere. Unless noted, calls follow the shape of the dose curve; as a rule, active = well fitted curve in the direction sought with a large enough effect; inconclusive = small, poorly fitted or top-dose-only effect, or another doubt; inactive = no such curve, though single readings can be large; an effect the other way counts as inactive or inconclusive.

SMILES	RORgamma inh	TRPV1 potentiator	Gal4-VP16 FLuc	TRPV1 agonist	uPA surface inh
C=CCOc1c(Cl)cc(C(=S)N2CCCC2)cc1OCC	13µM*	-8	?	20	-9%
CC1(O)/C=C\C=C(\CO)C2CC(C)(C)C2(O)CC1 (configuration not stated)	0%	nt	-9%	nt	nt
O=C(COc1ccc(Cl)cc1)Nc1nnc(C2=COCCO2)o1	13µM*	11	-16%	-2	2%
O=C1CC(=O)N(Cc2ccco2)C(=S)N1	12%	3	2%	2	-1%
C=CCOC(/C=C/c1ccccc1)C[Si](C)(C)C (configuration not stated)	12%	nt	7%	nt	nt
CC(C)n1c(N2CCN(C(=O)Nc3ccc(F)cc3F)CC2)nc2ccccc21	13%	7	-2%	2	-2%
COC(=O)C1=C(C)N(Cc2ccccc2)C(=S)N[C@H]1c1ccc(Br)cc1	3.5µM*	12	13µM*	6	-14%
S=C1NC(c2ccccc2)=NCN1c1ccc(Cl)cc1	11µM*	-3	?	-3	3%
COc1cc2c(cc1OC)CN(C(=S)Nc1ccc(C)cc1C)CC2	10µM*	-10	20µM*	?	0%
CC1=NN(C(=O)c2ccc(Cn3nc(C)cc3C)o2)C(O)(C(F)(F)F)C1 (configuration not stated)	6.3µM*	5	5.6µM*	1	nt
Cc1ccccc1NC(=S)NNC(=O)c1cccnc1	6.3µM*	0	16µM*	1	3%
N#Cc1ccc(C(=O)NC2CCCCCCC2)cc1	-36%	-4	0%	?	0%
Cc1cccc(NC(=S)N(Cc2ccco2)C(C)c2cccs2)c1 (configuration not stated)	14µM*	11	?	1	-1%
Cc1ccc(S(=O)(=O)CC(=O)Nc2ccccn2)cc1	-14%	9	3%	-2	2%
CC(=O)N(C)c1ccc(NC(=S)NC(=O)/C=C/c2ccco2)cc1	10µM*	3	-29%	-3	-13%
CCc1nc(C#N)c(N2CCOCC2)o1	-1%	-11	-1%	0	3%
COc1cccc(C2CC(c3ccccc3Cl)Nc3ncnn32)c1 (configuration not stated)	nt	nt	nt	nt	0%
CCN1C(=O)c2ccc(C(=O)Nc3cccc(C(=O)O)c3)cc2C1=O	10µM*	-3	?	1	8%
COc1ccc(C2=Nn3c(nnc3-c3cccc(OC)c3OC)SC2)c(OC)c1	?	nt	18µM*	nt	nt
CNC(=O)C1(C(F)(F)F)CC(CCCO)CCCO1 (configuration not stated)	12%	nt	-7%	nt	nt
COC(=O)C1=C[C@@H](C(=O)OC)C2C3=C(C(=O)[C@@]2(C)NC(=O)c2ccccc2)[C@H](C)n2c(=O)n(-c4ccccc4)c(=O)n2[C@@H]3C1 (some centres not stated)	-11%	nt	-1%	nt	nt
Cc1ccccc1OCC(O)CN1CCN(CCN2C(=O)c3cccc4cccc(c34)C2=O)CC1 (configuration not stated)	-10%	-3	-20%	1	3%
CCc1nnc(NC(=O)CSc2nnc(-c3ccco3)o2)s1	11µM*	2	?	0	-1%
CCOc1ccccc1NC(=S)Nn1cnnc1	-34%	-31	-15%	-2	-6%
O=C(Nc1ccc(Br)cc1)c1cc2ccccn2n1	-2%	-26	3%	85*	-21%
O=C(NCc1ccc2c(c1)OCO2)c1ccc2c(c1)OCO2	24%	-23	-3%	?	-7%
COC(=O)Cc1ccc(NC(=S)N2CCCC(CO)C2)cc1 (configuration not stated)	11µM*	-29	7.9µM*	0	-9%
COc1cc(-c2noc(CCC(=O)Nc3cccnc3)n2)cc(OC)c1OC	2%	-11	1%	13	1%
